Test results as given in PubChem BioAssay (NCATS).
Inconclusive results are not listed. Active and inactive are the calls of the source. Unless noted, the call rests on the fitted dose curve; in most records, active means well fitted curve in either direction with a large enough effect (not every such curve was filed as active); inconclusive means small, poorly fitted or top-dose-only effect, or another doubt; inactive means flat fitted curve, though single readings scatter.

Experiments:
[1] = target: Lysosomal acid glucosylceramidase (Homo sapiens) (UniProt P04062); experiment: Glucocerebrosidase-p2 (AID 348; in the data active means potency below about 10 µM; further: potency means the concentration at half of the fitted maximal effect); details: purified GBA, blue fluorogenic substrate, 40 min
Procedure, shortened: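 Normal human glucocerebrosidase (0.2 nM) with blue fluorogenic substrate (80 uM final) in citrate/phosphate pH 5.9 with 10mM sodium taurocholate, 0.01% tween-20; 40 min RT, NaOH/glycine stop; fluorescence Ex 365/Em 440; AC50 from a titration from 0.6 nM upwards.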

[2] = AP1 Signaling Pathway (AID 357); details: ME-180 AP-1-bla reporter, EGF-induced, beta-lactamase ratio, 5 h; at 7.69 µM (top of the series) unless noted;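 further: ME-180 reporter cells stimulated with EGF at its EC50 level; on the % scale 0 is the no-effect control and ±100 the full control effect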
Procedure, shortened: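 A ratiometric CCF4 readout (405 nm excitation; 460 and 530 nm emission) quantified AP-1-driven beta-lactamase in ME-180 cells after 5 h with compound and EC50 EGF; AC50 values were derived for activators and inhibitors.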

[3] = target: Cytochrome P450 1A2 (Homo sapiens) (UniProt P05177); experiment: p450-cyp1a2 (AID 410; calls by dose curve; further: potency means the concentration at half of the fitted maximal effect;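 on activity change, negative = inhibition: -100% = full effect of reference inhibitor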); details: recombinant CYP1A2, luciferin-ME demethylation, luminescence; series mostly up to 57 µM
Procedure, shortened: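 O-Demethylation of luciferin 6' methyl ether by human CYP1A2 is monitored as luciferase luminescence. Substrate sits at Km (100uM); enzyme is 20nM. Values are scaled to 57 uM furafylline as maximal inhibition.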

[4] = NFAT Signaling Pathway (AID 444); details: Jurkat NFAT-bla M1, carbachol, beta-lactamase ratio, 5 h; at 7.69 µM (top of the series) unless noted;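 further: carbachol stimulus at about its EC50 of 1 µM final; on the % scale 0 is the no-effect control and ±100 the full control effect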
Procedure, shortened: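 Read-out: CCF4 FRET ratio (460 nm/530 nm) after 1 h RT dye loading, used for %activity and AC50 from titration series. Cells: Jurkat NFAT-β-lactamase/M1 line, treated with compound plus 1 uM carbachol for 5 h, 37 °C.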

[5] = Stat Signaling Pathway (AID 446); details: ME-180 (cervical carcinoma) SIE beta-lactamase reporter, IL-6 stimulated, 5 h; at 7.69 µM (top of the series) unless noted;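 further: ME-180 cervical cancer cells given 40 pM IL-6 alongside compound; SIE-controlled beta-lactamase reporter measured as 460/530 nm FRET emission ratio; on the % scale 0 is the no-effect control and ±100 the full control effect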
Procedure, shortened: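 Overnight-plated ME-180 cells bearing a STAT Inducible Element beta-lactamase reporter; 5 h co-exposure to compound and 40 pM IL-6; values normalized to 300 pM IL-6 and 125 nM JAK inhibitor controls.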

[6] = target: Glucocorticoid receptor (Homo sapiens) (UniProt P04150); experiment: GR-EFC Redistribution (AID 451; calls by dose curve; further: potency means the concentration at half of the fitted maximal effect); details: CHO-K1 GR-EFC translocation, beta-gal luminescence, 2 h
Procedure, shortened: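 Translocation of GR-ED fusion to nuclear EA restores b-gal, read by luminescence after 1 h room-temperature detection. Engineered CHO-K1 biosensor cells, 1,000/well, exposed 2 h at 37 C to titrations up to 46 uM final.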

[7] = target: 3',5'-cyclic-AMP phosphodiesterase 4B (Homo sapiens) (UniProt Q07343); experiment: qHTS Assay for Inhibitors of PDE-IV (AID 607; active means well fitted activation curve with a large enough effect in the main read-out, with a control signal flat, not every such curve was filed as active; further: % of control where 0% means no effect); details: HEK293 ACTOne CNG channel cells, membrane potential fluorescence; series mostly up to 22.9 µM
Procedure, shortened: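 Live HEK293 cells with a modified cyclic nucleotide-gated (CNG) channel report intracellular cAMP via membrane-potential dye fluorescence (ex 535/em 590 nm). Endogenous PDE-IV was targeted. Compounds were tested at up to 22.9 uM final; RO 20-1724 100 uM served as control.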

[8] = target: Cytochrome P450 3A4 (Homo sapiens) (UniProt P08684); experiment: qHTS Assay for Activators of Cytochrome P450 3A4 (AID 885; active means well fitted curve in the direction sought with a large enough effect; an effect the other way counts as inactive or inconclusive; further: nearly all actives have a fitted effect of over 65% in size); details: recombinant CYP3A4, Luciferin-PPXE luminescence, 60 min; series mostly up to 57.1 µM
Procedure, shortened: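 Using 20nM recombinant human CYP3A4 in potassium phosphate (200mM), substrate Luciferin-PPXE at 25uM, luminescent luciferin detection followed a 60-min RT NADPH reaction; data scaled to 57 uM ketoconazole.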

[9] = qHTS Assay for Lipid Storage Modulators (AID 1519; calls by dose curve); details: Drosophila S3 cells, BODIPY lipid droplet/cell ratio, laser cytometry, cells loaded with oleic acid; for activity change, negative = inhibition: at 57.5 µM (top of the series)
Procedure, shortened: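 Cells seeded at 5,000 per well were treated with compounds over a concentration series and loaded with oleic acid (400 uM, as added). Lipid droplet fluorescence (488 nm excitation, 500-530 nm channel) was read by laser-scanning cytometry and normalized to 20 uM Triacsin C.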

[10] = Primary qHTS for small molecule stabilizers of the endoplasmic reticulum resident proteome: Secreted ER Calcium Modulated Protein (SERCaMP) assay (AID 1508630; active means well fitted curve in the direction sought with a large enough effect; an effect the other way counts as inactive or inconclusive; further: on the % scale 0 is the no-effect control and ±100 the full control effect); details: SH-SY5Y GLuc-SERCaMP (Gaussia luciferase released on ER calcium loss) secretion, thapsigargin, luminescence; series mostly up to 38.4 µM
Procedure, shortened: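 The SH-SY5Y reporter protocol was run at 3 concentrations up to 38.3 uM (primary) or 11 concentrations (follow-up): 16 h compound, 100 nM thapsigargin for 4 h, then extracellular luciferase luminescence.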

[11] = target: Cytochrome P450 2D6 (Homo sapiens) (UniProt P10635); experiment: qHTS Assay for Inhibitors and Substrates of Cytochrome P450 2D6 (AID 891; active means well fitted curve in the direction sought with a large enough effect; an effect the other way counts as inactive or inconclusive; further: potency means the concentration at half of the fitted maximal effect; nearly all actives have a fitted effect of over 60% in size); details: recombinant CYP2D6, luciferin-ME EGE luminescence; series mostly up to 57.1 µM
Procedure, shortened: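 Luminescent read-out of luciferin formed by 5 nM human CYP2D6 demethylating 30 uM Luciferin-ME EGE (Km level) over 60 min at room temperature after NADPH regeneration addition. Data normalized to full inhibition by 1.43 uM quinidine.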

[12] = target: Cytochrome P450 2C9 (Homo sapiens) (UniProt P11712); experiment: qHTS Assay for Inhibitors and Substrates of Cytochrome P450 2C9 (AID 883; active means well fitted curve in the direction sought with a large enough effect; an effect the other way counts as inactive or inconclusive; further: on the % scale 0 is the no-effect control and ±100 the full control effect; nearly all actives have a fitted effect of over 60% in size); details: recombinant CYP2C9, luciferin-H luminescence, 60 min; series mostly up to 57.1 µM
Procedure, shortened: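 Inhibition of CYP2C9 is scored as loss of luminescence, with 57uM sulphaphenazole defining 100% inhibition. Substrate Luciferin-H is used at 100uM, equal to its KM; enzyme at 10nM in 25mM KPO4, 60 min at 37C with NADPH regeneration.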

[13] = target: Mitogen-activated protein kinase 10 (Mus musculus) (UniProt Q61831); experiment: JNK3 AlphaScreen Assay (AID 530); details: JNK3 lysate, c-Jun phosphorylation; series mostly up to 57.1 µM
Procedure, shortened: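 qHTS titrations with 15 min compound pre-incubation before adding ATP (10 uM final). Read-out: AlphaScreen of Ser73-phosphorylated biotin-GST-cJun using HepG2 lysate JNK3 activated by IL-1β and TNFα.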

[14] = target: Cytochrome P450 2C19 (Homo sapiens) (UniProt P33261); experiment: qHTS Assay for Inhibitors and Substrates of Cytochrome P450 2C19 (AID 899; active means well fitted curve in the direction sought with a large enough effect; an effect the other way counts as inactive or inconclusive; further: potency means the concentration at half of the fitted maximal effect; nearly all actives have a fitted effect of over 60% in size); details: recombinant CYP2C19, luciferin-H EGE luminescence; series mostly up to 57.1 µM
Procedure, shortened: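 5nM enzyme + 10uM Luciferin-H EGE (=KM), 50mM KPO4; cpd pin-transferred, 10 min 37C; NADPH regen, 60 min 37C; stopped w/ luciferin detection reagent, 20 min; luminescence. Normalized to 57uM ketoconazole (AC100).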

[15] = measured here: cell count channel max response
[16] = measured here: lipid channel max response

Chain of Lysosomal acid glucosylceramidase (Homo sapiens) (P04062 whole entry, looked up): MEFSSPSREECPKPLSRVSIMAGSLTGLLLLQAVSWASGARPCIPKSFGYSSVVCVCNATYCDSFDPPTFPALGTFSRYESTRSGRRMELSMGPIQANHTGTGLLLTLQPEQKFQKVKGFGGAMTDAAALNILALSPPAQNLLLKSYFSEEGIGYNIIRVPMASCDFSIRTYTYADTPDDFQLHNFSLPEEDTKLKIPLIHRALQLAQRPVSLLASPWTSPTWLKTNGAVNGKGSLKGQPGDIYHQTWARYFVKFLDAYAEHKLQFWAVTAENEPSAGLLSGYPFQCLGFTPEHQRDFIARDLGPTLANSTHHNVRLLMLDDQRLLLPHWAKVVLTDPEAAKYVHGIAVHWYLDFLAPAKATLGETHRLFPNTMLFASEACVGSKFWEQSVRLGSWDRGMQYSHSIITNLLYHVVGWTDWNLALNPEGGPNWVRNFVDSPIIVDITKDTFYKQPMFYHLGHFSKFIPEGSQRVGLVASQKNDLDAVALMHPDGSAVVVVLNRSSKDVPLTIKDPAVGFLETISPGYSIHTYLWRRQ
Chain of 3',5'-cyclic-AMP phosphodiesterase 4B (Homo sapiens) (Q07343 whole entry, looked up): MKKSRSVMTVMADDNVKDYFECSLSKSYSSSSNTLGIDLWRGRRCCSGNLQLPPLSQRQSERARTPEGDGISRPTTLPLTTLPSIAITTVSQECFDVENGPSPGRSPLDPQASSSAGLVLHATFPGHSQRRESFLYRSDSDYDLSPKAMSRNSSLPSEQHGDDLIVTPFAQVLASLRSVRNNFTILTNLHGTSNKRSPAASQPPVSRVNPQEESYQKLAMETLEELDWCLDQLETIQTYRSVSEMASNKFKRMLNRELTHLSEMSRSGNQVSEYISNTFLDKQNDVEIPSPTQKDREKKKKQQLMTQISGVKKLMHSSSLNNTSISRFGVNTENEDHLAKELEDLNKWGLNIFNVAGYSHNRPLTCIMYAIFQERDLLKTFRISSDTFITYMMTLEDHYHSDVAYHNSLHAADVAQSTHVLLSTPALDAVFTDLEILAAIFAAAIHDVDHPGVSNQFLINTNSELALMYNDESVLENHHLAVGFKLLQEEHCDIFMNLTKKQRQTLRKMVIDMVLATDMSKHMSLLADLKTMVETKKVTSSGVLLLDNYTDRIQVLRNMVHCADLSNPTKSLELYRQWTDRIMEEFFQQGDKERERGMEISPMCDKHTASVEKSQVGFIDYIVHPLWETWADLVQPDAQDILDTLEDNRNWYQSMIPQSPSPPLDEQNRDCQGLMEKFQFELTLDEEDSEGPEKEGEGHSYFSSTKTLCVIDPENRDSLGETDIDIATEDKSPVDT
Chain of Glucocorticoid receptor (Homo sapiens) (P04150 whole entry, looked up, the tested form may be a part): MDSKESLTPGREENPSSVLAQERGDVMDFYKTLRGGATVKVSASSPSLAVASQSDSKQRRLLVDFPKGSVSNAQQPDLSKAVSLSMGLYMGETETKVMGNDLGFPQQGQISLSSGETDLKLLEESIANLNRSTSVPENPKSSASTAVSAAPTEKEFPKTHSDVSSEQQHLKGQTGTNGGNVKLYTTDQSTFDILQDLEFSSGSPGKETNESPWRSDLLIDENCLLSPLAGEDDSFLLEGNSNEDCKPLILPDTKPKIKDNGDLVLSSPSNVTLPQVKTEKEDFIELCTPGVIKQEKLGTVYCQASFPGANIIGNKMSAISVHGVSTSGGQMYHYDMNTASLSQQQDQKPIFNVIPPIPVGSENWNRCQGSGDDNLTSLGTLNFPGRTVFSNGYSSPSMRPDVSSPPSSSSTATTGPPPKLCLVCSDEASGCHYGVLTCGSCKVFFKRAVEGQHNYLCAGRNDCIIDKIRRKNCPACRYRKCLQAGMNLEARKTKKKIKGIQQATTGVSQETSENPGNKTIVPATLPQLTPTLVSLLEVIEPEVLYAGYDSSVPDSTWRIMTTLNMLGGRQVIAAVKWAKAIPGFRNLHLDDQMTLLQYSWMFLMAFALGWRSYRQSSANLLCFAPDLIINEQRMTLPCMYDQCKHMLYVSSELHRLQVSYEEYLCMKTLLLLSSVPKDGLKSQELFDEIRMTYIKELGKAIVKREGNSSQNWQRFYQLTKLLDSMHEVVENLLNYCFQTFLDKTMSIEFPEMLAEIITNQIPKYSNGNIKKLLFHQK
Chain of Cytochrome P450 1A2 (Homo sapiens) (P05177 whole entry, looked up): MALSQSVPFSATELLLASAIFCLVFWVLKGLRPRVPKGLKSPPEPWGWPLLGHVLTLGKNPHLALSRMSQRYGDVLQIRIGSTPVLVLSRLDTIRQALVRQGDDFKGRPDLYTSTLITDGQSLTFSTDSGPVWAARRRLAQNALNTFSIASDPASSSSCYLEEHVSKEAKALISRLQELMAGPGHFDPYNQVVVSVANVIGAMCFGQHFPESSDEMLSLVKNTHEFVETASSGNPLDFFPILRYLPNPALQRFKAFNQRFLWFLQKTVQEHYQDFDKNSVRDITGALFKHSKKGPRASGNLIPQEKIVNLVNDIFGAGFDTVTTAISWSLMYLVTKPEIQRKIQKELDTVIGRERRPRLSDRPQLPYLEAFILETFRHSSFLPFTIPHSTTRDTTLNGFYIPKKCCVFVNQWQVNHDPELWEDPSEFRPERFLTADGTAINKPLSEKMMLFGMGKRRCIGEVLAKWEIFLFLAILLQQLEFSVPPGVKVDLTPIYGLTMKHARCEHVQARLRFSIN
Chain of Cytochrome P450 2D6 (Homo sapiens) (P10635 whole entry, looked up): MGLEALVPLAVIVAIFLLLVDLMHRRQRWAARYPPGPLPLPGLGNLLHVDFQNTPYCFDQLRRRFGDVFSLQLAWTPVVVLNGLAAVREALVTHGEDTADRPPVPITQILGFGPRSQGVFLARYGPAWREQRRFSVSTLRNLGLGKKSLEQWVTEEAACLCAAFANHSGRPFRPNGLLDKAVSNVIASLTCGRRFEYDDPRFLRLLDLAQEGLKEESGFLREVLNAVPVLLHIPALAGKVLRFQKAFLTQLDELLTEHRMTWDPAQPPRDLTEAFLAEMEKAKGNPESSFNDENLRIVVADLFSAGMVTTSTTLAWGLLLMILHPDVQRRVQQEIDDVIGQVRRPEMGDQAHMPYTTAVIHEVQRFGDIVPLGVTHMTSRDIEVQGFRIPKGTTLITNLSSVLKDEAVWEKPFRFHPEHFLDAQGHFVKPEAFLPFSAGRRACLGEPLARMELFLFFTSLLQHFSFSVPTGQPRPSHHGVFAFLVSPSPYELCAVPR
Chain of Cytochrome P450 3A4 (Homo sapiens) (P08684 whole entry, looked up): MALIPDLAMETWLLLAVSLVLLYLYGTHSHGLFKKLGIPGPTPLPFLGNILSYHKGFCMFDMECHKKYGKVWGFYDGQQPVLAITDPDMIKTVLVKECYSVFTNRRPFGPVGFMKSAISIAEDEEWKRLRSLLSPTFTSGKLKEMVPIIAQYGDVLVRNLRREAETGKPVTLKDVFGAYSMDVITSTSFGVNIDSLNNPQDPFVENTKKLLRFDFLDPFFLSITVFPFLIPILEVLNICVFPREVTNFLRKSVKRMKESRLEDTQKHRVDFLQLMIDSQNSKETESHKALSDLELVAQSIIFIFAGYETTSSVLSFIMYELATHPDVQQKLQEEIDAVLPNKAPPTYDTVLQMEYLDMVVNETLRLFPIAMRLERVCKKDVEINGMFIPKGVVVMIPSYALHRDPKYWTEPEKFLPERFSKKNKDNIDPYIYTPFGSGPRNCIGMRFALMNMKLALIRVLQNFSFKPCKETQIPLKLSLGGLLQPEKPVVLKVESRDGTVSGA
Chain of Cytochrome P450 2C19 (Homo sapiens) (P33261 whole entry, looked up): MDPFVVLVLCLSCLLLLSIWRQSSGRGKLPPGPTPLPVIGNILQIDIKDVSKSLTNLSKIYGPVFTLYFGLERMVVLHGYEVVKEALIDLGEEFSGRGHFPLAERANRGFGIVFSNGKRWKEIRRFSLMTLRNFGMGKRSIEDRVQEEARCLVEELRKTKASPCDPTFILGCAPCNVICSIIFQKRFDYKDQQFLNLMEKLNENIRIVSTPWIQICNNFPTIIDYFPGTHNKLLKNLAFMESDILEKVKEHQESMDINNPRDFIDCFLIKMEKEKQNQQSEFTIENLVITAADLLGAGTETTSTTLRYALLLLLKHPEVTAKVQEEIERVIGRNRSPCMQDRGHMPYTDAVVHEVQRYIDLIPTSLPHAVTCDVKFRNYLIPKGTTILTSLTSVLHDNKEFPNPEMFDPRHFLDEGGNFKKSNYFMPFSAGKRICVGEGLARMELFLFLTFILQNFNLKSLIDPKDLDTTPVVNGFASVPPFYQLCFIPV
Chain of Cytochrome P450 2C9 (Homo sapiens) (P11712 whole entry, looked up): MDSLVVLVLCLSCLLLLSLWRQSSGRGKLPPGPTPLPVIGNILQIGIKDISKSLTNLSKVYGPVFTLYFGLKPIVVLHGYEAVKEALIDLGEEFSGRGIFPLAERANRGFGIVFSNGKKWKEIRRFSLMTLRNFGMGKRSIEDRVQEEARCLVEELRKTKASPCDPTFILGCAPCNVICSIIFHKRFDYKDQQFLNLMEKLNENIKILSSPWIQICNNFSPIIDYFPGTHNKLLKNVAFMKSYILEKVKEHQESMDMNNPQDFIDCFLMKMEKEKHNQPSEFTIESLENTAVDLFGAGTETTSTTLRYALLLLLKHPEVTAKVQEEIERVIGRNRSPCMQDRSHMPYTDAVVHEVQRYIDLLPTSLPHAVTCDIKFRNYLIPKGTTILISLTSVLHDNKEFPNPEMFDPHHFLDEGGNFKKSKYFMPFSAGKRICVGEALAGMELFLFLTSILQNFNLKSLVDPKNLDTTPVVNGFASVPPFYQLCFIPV

## c1ccc(-c2cccc(N3CC[C@@]4(CCCNC4)C3)c2)cc1
[1]
  Potency: > 11.4 µM (inactive)
[2]
  activity change, negative = inhibition: 1.23% (inactive)
[3]
  Potency: 12.6 µM (active)
[4]
  activity change, negative = inhibition: 6.24% (inactive)
[5]
  activity, negative = inhibition: -6.03% (inactive)
[6]
  Potency: > 46 µM (inactive)
[7]
  Potency: inactive
[8]
  Potency: inactive
[9]
  activity change, negative = inhibition: 1.77% (inactive)
[9]; [15]
  max response: -28.1%
[9]; [16]
  max response: -22.7%
[10]
  Potency: inactive

## Cn1cccc1C(=O)N1CCC[C@@]2(CCN(c3ccccc3)C2)C1
[1]
  Potency: > 11.4 µM (inactive)
[2]
  activity change, negative = inhibition: -3.25% (inactive)
[3]
  Potency: 12.6 µM (active)
[4]
  activity change, negative = inhibition: -15.1% (inactive)
[5]
  activity, negative = inhibition: -10.8% (inactive)
[6]
  Potency: > 46 µM (inactive)
[7]
  Potency: inactive
[8]
  Potency: inactive
[9]
  activity change, negative = inhibition: -1.47% (inactive)
[9]; [15]
  max response: 15.8%
[9]; [16]
  max response: 17.2%
[10]
  Potency: inactive

## O=C(c1ccncc1)N1CCC2(CC1)CCN(c1cccc(-c3ccccc3)c1)CC2
[1]
  Potency: > 11.4 µM (inactive)
[2]
  activity change, negative = inhibition: -1.52% (inactive)
[3]
  Potency: 20 µM (active)
[4]
  activity change, negative = inhibition: 4.67% (inactive)
[5]
  activity, negative = inhibition: -12.5% (inactive)
[6]
  Potency: > 46 µM (inactive)
[7]
  Potency: inactive
[11]
  Potency: 7.94 µM (active)
[9]
  activity change, negative = inhibition: 1.19% (inactive)
[9]; [15]
  max response: 19.1%
[9]; [16]
  max response: 21.6%
[10]
  Potency: inactive

## Cc1noc(C)c1C(=O)N1CCC2(CCN(Cc3cc(C(F)(F)F)cc(C(F)(F)F)c3)CC2)CC1
[1]
  Potency: > 11.4 µM (inactive)
[2]
  activity change, negative = inhibition: -3.69% (inactive)
[3]
  Potency: inactive
[4]
  activity change, negative = inhibition: -22.4% (inactive)
[5]
  activity, negative = inhibition: -0.996% (inactive)
[7]
  Potency: inactive
[9]
  activity change, negative = inhibition: 2.45% (inactive)
[9]; [15]
  max response: -5.2%
[9]; [16]
  max response: -1.09%
[10]
  Potency: inactive

## O=C(c1cnccn1)N1CCC2(CC1)CN(c1ccncc1)C2
[1]
  Potency: > 11.4 µM (inactive)
[2]
  activity change, negative = inhibition: 4.42% (inactive)
[3]
  Potency: inactive
[4]
  activity change, negative = inhibition: -19.4% (inactive)
[5]
  activity, negative = inhibition: 2.09% (inactive)
[6]
  Potency: > 46 µM (inactive)
[7]
  Potency: inactive
[9]
  activity change, negative = inhibition: -0.9% (inactive)
[9]; [15]
  max response: -18.2%
[9]; [16]
  max response: -17.9%
[10]
  Potency: inactive

## CS(=O)(=O)N1CCC2(CC1)CN(c1cccc(-c3ccccc3)c1)C2
[1]
  Potency: > 11.4 µM (inactive)
[2]
  activity change, negative = inhibition: 6.38% (inactive)
[3]
  Potency: 5.01 µM (active)
[4]
  activity change, negative = inhibition: 9.12% (inactive)
[5]
  activity, negative = inhibition: -14.9% (inactive)
[6]
  Potency: > 46 µM (inactive)
[7]
  Potency: inactive
[12]
  Potency: inactive
[9]
  activity change, negative = inhibition: -16.1% (inactive)
[9]; [15]
  max response: -11.7%
[9]; [16]
  max response: -21%
[10]
  Potency: inactive

## CS(=O)(=O)N1CCC2(CC1)CN(c1ccncc1)C2
[1]
  Potency: > 11.4 µM (inactive)
[2]
  activity change, negative = inhibition: -2.13% (inactive)
[3]
  Potency: inactive
[4]
  activity change, negative = inhibition: -17.7% (inactive)
[5]
  activity, negative = inhibition: -0.0709% (inactive)
[13]
  outcome: inactive
[7]
  Potency: inactive
[9]
  activity change, negative = inhibition: 4.12% (inactive)
[9]; [15]
  max response: -19.4%
[9]; [16]
  max response: -21.8%
[10]
  Potency: inactive

## O=C(c1ccncc1)N1CCC2(CC1)CN(c1ccccc1)C2
[1]
  Potency: > 11.4 µM (inactive)
[2]
  activity change, negative = inhibition: -2.66% (inactive)
[3]
  Potency: inactive
[4]
  activity change, negative = inhibition: 4.65% (inactive)
[5]
  activity, negative = inhibition: 3.39% (inactive)
[13]
  outcome: inactive
[7]
  Potency: inactive
[11]
  Potency: 7.94 µM (active)
[14]
  Potency: 0.316 µM (active)
[9]
  activity change, negative = inhibition: 6.84% (inactive)
[9]; [15]
  max response: 9.42%
[9]; [16]
  max response: 18.7%
[10]
  Potency: inactive
